# Source: PubChem (National Center for Advancing Translational Sciences (NCATS))
# WRN inhibitor: WRN helicase (human) inhibition | Q14191 | WRN helicase unwinding, fluorescent forked duplex, kinetic | Potency, µM (doses to about 114 µM), hits mostly inhibitors | actives 0.46% (n = 360,000); note: nearly all actives have a fitted effect of over 55% in size
#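 Screening of the MLSMR collection measured strand separation of a quenched forked DNA duplex (100 nM) by 20 nM WRN with 2 mM ATP, all final. Compounds were preincubated with enzyme 15 min at room temperature.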
# POLB inh: inhibitors of human DNA polymerase beta; P06746; Pol beta primer extension/strand displacement, fluorescence kinetic; Potency, µM (titrated, usually from 114 µM), most hits filed as inhibitors; actives 1.3% (n = 340,000)
#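 10 nM enzyme + cpd, 15 min RT; start with substrate 50 nM final; read 0 min and after 10 min RT. Corrected, normalized data; 4-parameter Hill curve fit.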
# POLI inh: DNA polymerase iota (human) inhibition; Q9UNA4; Pol iota fluorescent replication assay, 10 min; Potency, µM (titrated, usually from 115 µM), hits mostly inhibitors; actives 1% (n = 390,000)
#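 Pol iota at 10 nM preincubated 15 min with compounds at room temperature; reaction started with fluorescent substrate, 50 nM final. Fluorescence read kinetically at 0 and 10 min; buffer-only wells as negative control.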
# Pol eta inh: inhibitors of human DNA polymerase eta; Q9Y253; recombinant Pol eta, fluorescent DNA replication assay; Potency, µM (titrated, usually from 114 µM), hits mostly inhibitors; actives 1.2% (n = 390,000)
#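 Pol eta at 10 nM preincubated with compounds 15 min at room temperature; reaction started with fluorescent substrate (50 nM final) and read kinetically at 0 and 10 min.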
# PI5P4Ka inh: blocks human PI5P4K alpha kinase activity. max response, %. AID 652105. actives 1.2% (n = 330,000). P48426. PI5P4Kalpha enzyme, ADP-Glo luminescence, 60 min; hits give low values; active = max response of -50% or lower; inconclusive = between -30% and -50%; inactive = -30% or higher; note: value at the top dose of about 77 µM
#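 ADP-Glo luminescence end-point read after a 60 min room-temperature kinase reaction of PI5P4Kalpha plus substrate, initiated with ATP at 5 microM final. Buffer: 0.038 M HEPES pH 7.4, EGTA, 0.1% CHAPS, 5% DMSO.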
# POLK inh: DNA polymerase kappa (human) inhibition; Q9UBT6; purified Pol kappa, fluorescent DNA synthesis assay, 10 min; Potency, µM (titrated, usually from 107 µM), usual class: inhibitors; actives 0.53% (n = 400,000); AID 588579
# Target sequence (Q9UBT6 whole entry, looked up): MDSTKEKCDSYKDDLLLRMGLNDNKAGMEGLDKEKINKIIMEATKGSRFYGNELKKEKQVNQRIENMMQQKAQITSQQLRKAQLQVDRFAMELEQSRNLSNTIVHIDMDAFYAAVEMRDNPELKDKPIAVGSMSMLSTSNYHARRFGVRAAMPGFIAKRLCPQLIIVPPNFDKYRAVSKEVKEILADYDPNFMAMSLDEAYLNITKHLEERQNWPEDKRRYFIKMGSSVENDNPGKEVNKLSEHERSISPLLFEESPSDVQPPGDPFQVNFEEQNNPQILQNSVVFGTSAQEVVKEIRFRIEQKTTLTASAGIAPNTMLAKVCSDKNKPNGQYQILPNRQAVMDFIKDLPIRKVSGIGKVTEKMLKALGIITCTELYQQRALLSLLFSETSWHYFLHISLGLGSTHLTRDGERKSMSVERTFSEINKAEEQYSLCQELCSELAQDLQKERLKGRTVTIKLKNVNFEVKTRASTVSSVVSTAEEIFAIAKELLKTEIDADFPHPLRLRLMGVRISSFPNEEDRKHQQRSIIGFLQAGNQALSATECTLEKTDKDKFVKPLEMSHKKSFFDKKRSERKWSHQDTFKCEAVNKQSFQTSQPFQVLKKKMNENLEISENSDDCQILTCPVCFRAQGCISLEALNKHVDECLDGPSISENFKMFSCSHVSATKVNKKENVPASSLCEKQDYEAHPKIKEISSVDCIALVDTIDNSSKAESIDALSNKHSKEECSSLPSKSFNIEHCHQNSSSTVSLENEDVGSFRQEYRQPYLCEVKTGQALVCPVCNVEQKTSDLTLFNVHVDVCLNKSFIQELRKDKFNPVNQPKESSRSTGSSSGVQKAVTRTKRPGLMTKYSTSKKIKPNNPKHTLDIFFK
#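 10 nM Pol kappa was preincubated with compounds for 15 min at room temperature. Reaction started with 50 nM (final) substrate. Fluorescence read kinetically at 0 and 10 min.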
# Hits are given with their value; - = inactive; ? = inconclusive; . = not tested or not shown; [ ] = dose if it differs, or a comment. Shown are actives, neighbours in structure and some others; about 2.8% of the full set was active somewhere. Unless noted, calls come from the whole dose curve; as a rule, active = well fitted curve in the direction sought with a large enough effect; inconclusive = small, poorly fitted or top-dose-only effect, or another doubt; inactive = no such curve, though single readings can be large; an effect the other way counts as inactive or inconclusive.
SMILES,WRN inhibitor,POLB inh,POLI inh,Pol eta inh,PI5P4Ka inh,POLK inh
NNC(=S)Nc1cccc(-c2n[nH]c(=S)o2)c1,-[11.6 µM],?,-,79µM,-76,-
Cc1ccc2nc(N3C(=O)C(O)=C(C(=O)c4ccc(C)o4)C3c3ccco3)sc2c1 (stereo unspecified),-,.,?,?,?,-
COc1ccc(C2=Nn3c(nnc3-c3ccccc3Cl)SC2)cc1OCC1CC1,.,.,-,-,.,40µM
O=C(NC1(C(F)(F)F)C(=O)Nc2c1c(=O)[nH]c(=O)n2-c1ccc(Cl)cc1)c1ccccc1F (stereo unspecified),.,-,-,-,.,-
Oc1ccc(/C=N/n2c(-c3ccccc3)n[nH]c2=S)cc1Br,-,-,-,-,-52.6,-
COCCc1nn2c(=O)cc(COC(=O)COc3ccc(F)cc3)nc2s1,.,-,-,-,.,-
CSc1cccc(NC(=O)Cn2nnc(C(=O)NCCc3ccccc3)c2N)c1,.,25µM,79µM,-,.,-
Cc1ccc(S(=O)(=O)N2CCOCC2)cc1C(=O)NCCc1ccc(Cl)cc1,-,.,-,-,-,-
O=C(O)c1cn(-c2ccccc2)nc1C(=O)O,-,-,-,-,-52,-
CCn1cc(C(=O)NCC(C)C)c(=O)c2cc(F)c(N3CCN(C(=O)c4ccco4)CC3)cc21,-,-,-,-,-,-
COc1cc(SC#N)ccc1N=Cc1c(C)[nH]n(-c2cccc3ccccc23)c1=O,?,-,13µM,-,-,-
O=C1c2cc(Cl)ccc2-c2c(O)cc(Cl)cc21,-,.,-,-,?,-
O=C(c1ccc(Cl)cc1)c1cnc(Nc2ccccc2Cl)s1,-,-,-,-,.,-
NC1=C(Cl)C(=O)c2ccccc2C1=O,-,.,-,-,-56,-
CCOc1cc(CNc2ccc(O)cc2)cc(Cl)c1OCc1ccccc1,.,-,25µM,-,.,-
O=C(NCCc1c[nH]c2ccccc12)OCCSS(=O)(=O)O,-,-,25µM,-,-,-
O=C1NNC(c2ccccc2)=N/C1=C\c1ccccc1Cl,-,-,?,-,-,-
O=C(O)c1cc(N=Nc2c(O)ccc3ccccc23)cc(C(=O)O)c1,-,-,-,18µM,?,20µM
CCN(CC)S(=O)(=O)c1cccc(C(=O)N/N=C/c2c(C)nn(-c3ccccc3)c2Cl)c1,-,14µM,-,-,-,-
COc1ccccc1C(=O)NCC(=O)N/N=C/c1cc(Br)ccc1OC(=O)/C=C\c1ccco1,-[11.6 µM],-,?,-,-,32µM
Cn1nc(-c2ccc(OCC(=O)Nc3cccnc3)cc2)c2ccccc2c1=O,-,-,-,-,-,-
Cc1c(Cl)cnc(NC(=O)COC(=O)C(NC(=O)c2ccco2)C(C)C)c1Cl (stereo unspecified),-,45µM,?,89µM,-,-
N/C(=C\c1ccccc1)c1ccncc1,.,.,-,.,.,-
Cc1cc(-n2nnc3ccccc32)nc2ccccc12,-,-,89µM,-,-,-
COc1ccc(C(=O)N/C(=C/c2cccnc2)C(=O)N2CCN(C)CC2)cc1OC,-,-,-,-,-,-
SMILES,WRN inhibitor,POLB inh,POLI inh,Pol eta inh,PI5P4Ka inh,POLK inh
Cc1ccccc1CN1C(=O)C(O)(CC(=O)c2cccc(Br)c2)c2ccccc21 (stereo unspecified),.,-,-,-,.,-
COc1ccc(S(=O)(=O)N2CCC(n3c(C(F)(F)F)nc4cccnc43)CC2)cc1OC,.,-,-,-,.,-
Cc1ccc(/C=C2/C(=O)ON=C2c2ccccc2)o1,?,-,4µM,35µM,?,22µM
Cc1ccc(-n2nc3c(=O)n(CC(=O)NCc4cccs4)nc(C)c3c2C)cc1,-,-,-,-,-,-
CCOC(=O)C1CCN(C(=O)Cn2nc(C)n3nc(-c4ccc(CC)cc4)cc3c2=O)CC1,-,-,-,-,-,-
CCC(C)/C(C)=N/Nc1ccc(S(N)(=O)=O)cc1[N+](=O)[O-] (stereo unspecified),-,-,-,89µM,-,-
COc1ccc(-c2nc3scc(CCNS(=O)(=O)c4ccc(F)c(C(F)(F)F)c4)n3n2)cc1OC,.,-,-,-,.,-
CC(=O)c1ccc(-c2cnc3c(NC=O)cc(-c4ccc(C(=O)NC5CC5)cc4)cn23)cc1,?,.,.,.,-68,.
Oc1c(Br)cc(Br)cc1/C=N/Nc1ccc(Cl)nn1,-,-,-,-,-,-
Cc1ccc(Nc2nc3ccc(Cl)cc3n3cnnc23)cc1F,-,-,-,-,-,-
C/C=C/C=C\C(=O)Nc1cccc(C2=NOC3(C2)C[C@H](C(N)=O)N(C(=O)CC#N)C3)c1 (stereo partly specified),44.7µM,50.1µM,14.1µM,44.7µM,-,79.4µM
COc1ccc(C(=O)Nc2cccc(NC(C)=O)c2)cc1OC,-,8.91µM,?,?,-,?
COc1ccc(CNC(=O)c2cc(-c3cccs3)nc3ccccc23)c(OC)c1,.,-,-,-,.,-
CCCN1CCN(CCCNC(=O)c2ccc3c(c2)sc2nc(-c4ccc(OCC)cc4)cn23)CC1,.,?,79µM,-,.,-
NC(=NCc1ccc2c(c1)OCO2)NC(=O)c1ccccc1,?,-,-,79µM,-,-
CC(C)CC(NC(=O)/C(=C\c1ccco1)NC(=O)c1ccco1)C(=O)O (stereo unspecified),-,-,-,-,-,-
CC(=O)c1ccc(NS(=O)(=O)c2ccc3ccccc3c2)cc1,-,-,-,-,-,-
COc1ccc(Br)cc1CN(C)C(=O)c1ccccc1OCc1c(C)noc1C,-,.,-,-,-,-
CCOCCc1nnc(NC(=O)CCc2ccccc2)s1,-,-,-,-,-,-
O=C(Cn1c2ncccc2c(=O)n1-c1ccccc1)NCc1ccccc1Cl,.,-,-,-,.,-
COc1ccc(-n2c(Cc3cccn3C)nnc2SCC(=O)NCc2ccco2)cc1,-[11.6 µM],40µM,?,-,-,?
COc1cccc(C(C[N+](=O)[O-])c2c(C)[nH]n(-c3ccccc3)c2=O)c1 (stereo unspecified),-,-,2.5µM,-,-,-
O=C(Cn1c(=O)n(Cc2ccco2)c(=O)c2c3c(sc21)CCCCC3)c1ccccc1,?,10µM,?,?,.,-
CN(Cc1ccccc1)c1ccc(/C=C/c2nc3ccccc3s2)cc1,.,.,89.1µM,.,.,25.1µM
O=C1CC(c2nnc(Cc3ccccc3Cl)o2)CN1c1ccccc1 (stereo unspecified),.,-,-,-,.,-
COc1ccc(C(C)NC(=O)CN(c2cc(OC)ccc2OC)S(=O)(=O)c2ccccc2)cc1 (stereo unspecified),.,20µM,?,?,.,-
